# In PubChem BioAssay (NCATS):
# Records with an inconclusive call do not appear. A number with no mark means an inactive call. The source made the active and inactive calls. Calls follow the shape of the dose curve; as a rule, active = well fitted inhibition curve with a large enough effect; inconclusive = small, poorly fitted or top-dose-only effect; inactive = flat fitted curve, though single readings scatter.
# Experiments:
# Assay in all cases: Cytotoxic Profiling of Annotated Libraries Using Quantitative High-Throughput Screening (AID 1296008); also: nearly all actives have a fitted effect of over 60% in size
# Conditions in all cases: Five cell lines viability, CellTiter-Glo ATP luminescence, 48-72 h; max response: hits give low values
# CRL-7250 = system: CRL-7250
# Procedure, shortened: (§1)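 Cytotoxicity was measured as CellTiter-Glo ATP luminescence, read after 10 min at room temperature. Compound treatment of the cells lasted 48 or 72 hr at 37 degrees Celsius in a qHTS format.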
# HEK293 = system: HEK293
# Procedure, shortened: as §1
# KB-3-1 = system: KB-3-1
# Procedure, shortened: as §1
# HaCat = system: HaCat
# Procedure, shortened: as §1
# % is scaled to controls: 0 for no effect and ±100 for the full control effect; potency is read from the fitted curve at half-maximal effect.
smiles,measurement,setting,value
CNC(=S)NS(=O)(=O)c1cc(CCNC(=O)c2cc(Cl)ccc2OC)ccc1OC,max response,CRL-7250,3.39%
same,max response,HEK293,0.225%
same,max response,KB-3-1,-4.17%
CC(=O)O[C@H]1[C@@H](O)[C@H](O[C@H]2[C@@H]3C=CO[C@@H](O[C@H]4O[C@@H](CO)[C@H](O)[C@@H](O)[C@@H]4O)[C@@H]3[C@@]3(CO)O[C@@H]23)O[C@@H](C)[C@@H]1OC(=O)/C=C/c1ccccc1,max response,CRL-7250,-1.67%
same,max response,HaCat,-2.99%
same,outcome,KB-3-1,inactive
CC1(O)CC(O)C2(O)C=COC(O[C@@H]3O[C@H](CO)[C@@H](O)[C@H](O)[C@H]3O)C12 (stereo partly specified),max response,CRL-7250,-2.75%
same,max response,HEK293,4.59%
same,max response,KB-3-1,0.806%
CC(C)C(NC(=O)c1ccc2ccccc2n1)C(=O)NC(CC(=O)O)C(=O)COc1c(F)cccc1F (stereo unspecified),max response,CRL-7250,-6.89%
same,max response,HaCat,-3.62%
same,max response,KB-3-1,2.53%
C=CC(=O)Nc1cccc(Nc2nc(Nc3ccc(N4CCN(C(C)=O)CC4)cc3OC)ncc2C(F)(F)F)c1,Potency,HEK293,6.51 µM (active)
same,Potency,HaCat,2.91 µM (active)
same,Potency,KB-3-1,11.6 µM (active)
C=C(C(=O)O)[C@@H]1CC[C@@]2(C)CC[C@H](O)[C@@]2(C(C)=O)C1,outcome,CRL-7250,inactive
same,max response,HaCat,-0.694%
same,max response,KB-3-1,2.3%
COc1cc2occc2c(O[C@@H]2O[C@H](CO)[C@@H](O)[C@H](O)[C@H]2O)c1CCC(=O)O,outcome,HEK293,inactive
same,max response,HaCat,2.4%
same,outcome,KB-3-1,inactive
C[C@@H]1CCN(C(=O)N2CCCC2)C[C@@H]1N(C)c1ncnc2[nH]ccc12,max response,HEK293,-16.9%
same,outcome,HaCat,inactive
same,max response,KB-3-1,6.14%
COc1c(/C=C/C(C)(C)O)ccc2c1C(=O)OCc1cc(C)cc(O)c1O2,max response,HEK293,-114%
same,outcome,HaCat,inactive
same,max response,KB-3-1,-23.3%
CC(Cc1cc2c(c(C(N)=O)c1)N(CCCO)CC2)NCCOc1ccccc1OCC(F)(F)F (stereo unspecified),Potency,HEK293,23.1 µM (active)
same,max response,HaCat,2.13%
same,max response,KB-3-1,-19.6%
C=C1C(=O)OC2C1CCC(=C)C1CC(OC(C)=O)C(=C)C12 (stereo unspecified),Potency,CRL-7250,18.4 µM (active)
same,max response,HaCat,-12%
same,max response,KB-3-1,1.53%
O=C(O)Cc1cn(C2OCC(O)C(O)C2O[C@@H]2O[C@H](CO)[C@@H](O)[C@H](O)[C@H]2O)c2ccccc12 (stereo partly specified),max response,HEK293,0.817%
same,outcome,HaCat,inactive
same,outcome,KB-3-1,inactive
CN(C)CCn1cc(S(=O)(=O)c2cccc(F)c2)c2cccnc21,outcome,CRL-7250,inactive
same,max response,KB-3-1,1.25%
C=C1C(O)CC2C(C(=O)O)=COC(O[C@@H]3O[C@H](COC(=O)/C=C/c4ccc(O)cc4)[C@@H](O)[C@H](O)[C@H]3O)C12 (stereo partly specified),outcome,HEK293,inactive
same,max response,HaCat,-10.4%
same,outcome,KB-3-1,inactive
CCOC(=O)c1sc(NC(=O)[C@H](C(C)C)n2c(=O)[nH]c3ccccc3c2=O)nc1C,outcome,CRL-7250,inactive
same,outcome,HaCat,inactive
same,max response,KB-3-1,8.45%
C[C@@H]1C[C@@H]([C@@H](O)C(C)(C)O)O[C@H]2C[C@@]3(C)C(=C12)C[C@H](O)[C@H]1[C@@]2(C)CCC(=O)C(C)(C)C2CC[C@@]13C (stereo partly specified),max response,CRL-7250,0.566%
same,max response,HaCat,-11.9%
same,max response,KB-3-1,5.24%
COc1ccc(CN2C(=O)C(=O)c3cc(S(=O)(=O)N4CCC[C@H]4COc4cccnc4)ccc32)cc1,outcome,CRL-7250,inactive
same,outcome,KB-3-1,inactive
CC(C)(C)c1cc(Br)cc([C@H](CC(=O)O)NC(=O)CNC(=O)c2cc(O)cc(NC3=NCC(O)CN3)c2)c1 (stereo partly specified),max response,CRL-7250,-6.62%
same,max response,KB-3-1,3.01%
C[C@H](CCC(=O)O)[C@H]1CC[C@H]2[C@@H]3C[C@H](O)[C@@H]4C[C@H](O)CC[C@]4(C)[C@H]3CC[C@]12C,max response,HEK293,0.0594%
same,outcome,HaCat,inactive
same,outcome,KB-3-1,inactive
COc1cc2nc(N3CCC(N4CCCCC4)CC3)nc(NC3CCCCCC3)c2cc1OC,Potency,CRL-7250,16.4 µM (active)
same,Potency,KB-3-1,5.8 µM (active)
COc1c2c(c(CO)c3c1C(=O)OC3)OC1(C)CCC3(O)C(C)(C)OC(=O)CCC3(C)C1C2 (stereo unspecified),outcome,HEK293,inactive
same,max response,HaCat,-24.1%
same,outcome,KB-3-1,inactive
COc1ccc(C[C@H](N)C(=O)N[C@@H]2[C@H](O)[C@H](n3cnc4c(N(C)C)ncnc43)O[C@@H]2CO)cc1,Potency,HEK293,1.16 µM (active)
same,Potency,HaCat,1.46 µM (active)
same,Potency,KB-3-1,0.731 µM (active)
O=C(CC1C(=O)Nc2ccccc21)OC[C@H]1O[C@@H](OCCc2ccc(O)cc2)[C@H](O)[C@@H](O)[C@@H]1O (stereo partly specified),max response,HEK293,1.16%
same,max response,HaCat,-16.5%
same,outcome,KB-3-1,inactive
CCCOc1ccc(-c2nc(OC)c3ccccc3n2)cc1,max response,HEK293,4.19%
same,max response,HaCat,-0.801%
same,outcome,KB-3-1,inactive
Cc1cc(N(C)C)ccc1-c1nc2ccc(-c3nc4ccc(N5CCN(C)CC5)cc4[nH]3)cc2[nH]1,Potency,HEK293,8.2 µM (active)
same,max response,HaCat,-16.4%
same,Potency,KB-3-1,23.1 µM (active)
